# Data taken from PubChem BioAssay (EPA / NIEHS).
# Several values for one entry are separate records, joined by “and”; a condition that tells them apart may be missing. Equal entries are not always repeated. Inconclusive results are not listed. Some compounds were tested as several samples or in several runs, with calls that do not always agree. Activity calls are given as the source filed them. How the source made its calls: active means hit-call score of the fitted dose curve at least 0.9, where 1 is the maximum; inconclusive means response in the unintended direction; inactive means score below 0.9.
# Experiments:
# [1] = target: Collagenase 3 (Homo sapiens) (UniProt P45452); test: NVS_ENZ_hMMP13: NovaScreen (NVS) Enzymatic Assay for human Matrix Metalloproteinase-13 (MMP13) (AID 2283182)
# How it was run: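 Recombinant MMP13 cleaving fluorescent substrate, cell-free, measured 1 h after dosing. Primary duplicate screen at 25 uM; actives tested in concentration-response up to 50 uM; loss of signal relative to DMSO.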
# [2] = target: human Matrix Metalloproteinase-7 (MMP7), MMP7 (gene 4316) (UniProt P09237); test: NVS_ENZ_hMMP7: NovaScreen (NVS) Enzymatic Assay for human Matrix Metalloproteinase-7 (MMP7) (AID 2283183)
# How it was run: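 Compounds first tested at 25 uM in duplicate, then at up to 50 uM in concentration series if active. Protease activity measured by fluorescence intensity 1 h after dosing, with fitting relative to DMSO.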
# [3] = target: human Matrix Metalloproteinase-9 (MMP9), MMP9 (gene 4318) (UniProt P14780); test: NVS_ENZ_hMMP9: NovaScreen (NVS) Enzymatic Assay for human Matrix Metalloproteinase-9 (MMP9) (AID 2283190);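 further: cell-free recombinant MMP9 protease activity read by fluorescent substrate signal; active means inhibition seen as loss of fluorescence signal versus DMSO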
# How it was run: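 Screening concentration 25 uM, duplicate wells, then dose series for confirmation. Cell-free enzymatic reaction measured by fluorescence intensity 1 h post-dosing; decreased signal versus DMSO taken as activity.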
# [4] = target: human Phosphodiesterase 4A1 (PDE4A1), PDE4A (gene 5141) (UniProt P27815); test: NVS_ENZ_hPDE4A1: NovaScreen (NVS) Enzymatic Assay for human Phosphodiesterase 4A1 (PDE4A1) (AID 2283191)
# How it was run: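 Fluorescent substrate turnover by recombinant PDE4A1 read after 1 h by mobility-shift separation. Primary duplicate screen at 25 uM; hits retested in concentration series with a 50 uM maximum, relative to DMSO.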
# [5] = target: human Phosphodiesterase 5 (PDE5), PDE5A (gene 8654) (UniProt O76074); test: NVS_ENZ_hPDE5: NovaScreen (NVS) Enzymatic Assay for human Phosphodiesterase 5 (PDE5) (AID 2283194)
# How it was run: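 Screening began in duplicate at 25 uM, with actives taken into concentration-response. Enzyme activity of recombinant PDE5 toward its substrate was measured at 1 h by fluorescence mobility-shift detection, relative to DMSO controls.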
# [6] = target: human Protein Phosphatase, Mg2+/Mn2+ Dependent 1A (PPM1A), PPM1A (gene 5494) (UniProt P35813); test: NVS_ENZ_hPPM1A: NovaScreen (NVS) Enzymatic Assay for human Protein Phosphatase, Mg2+/Mn2+ Dependent 1A (PPM1A) (AID 2283198)
# How it was run: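 Primary screen in duplicate at 25 uM, with actives then titrated to a maximum of 50 uM. Recombinant PPM1A dephosphorylation of fluorescent substrate measured at 1 h, with substrate and product separated by mobility shift; inhibition fitted against DMSO.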
# [7] = target: human Phosphoinositide 3-kinase alpha (PI3Ka), PIK3CA (gene 5290) (UniProt P42336); test: NVS_ENZ_hPI3Ka: NovaScreen (NVS) Enzymatic Assay for human Phosphoinositide 3-kinase alpha (PI3Ka) (AID 2283196)
# How it was run: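 Duplicate single-point screen (25 uM), then singleton dose-response (max 50 uM) for compounds meeting the threshold. Cell-free kinase reaction, 1 h; fluorescent mobility-shift readout.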
# [8] = target: human Janus Kinase 2 (Jak2), JAK2 (gene 3717) (UniProt O60674); test: NVS_ENZ_hJak2: NovaScreen (NVS) Enzymatic Assay for human Janus Kinase 2 (Jak2) (AID 2283169)
# How it was run: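 Single-point duplicate screen at 25 uM, with hits run in concentration series to a 50 uM top dose. Substrate-product separation by mobility shift with fluorescence detection, 1 h post-dosing; DMSO baseline.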
# [9] = target: Serine/threonine-protein phosphatase PP1-alpha catalytic subunit (Homo sapiens) (UniProt P62136); test: NVS_ENZ_hPPP1CA: NovaScreen (NVS) Enzymatic Assay for human Protein Phosphatase 1 Aatalytic subunit Alpha (PPP1CA) (AID 2283200)
# How it was run: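 Chemicals were first screened in duplicate at 25 uM, and those passing threshold (e.g. 30% inhibition) were run as concentration series to 50 uM. Cell-free recombinant protein, 1.33 h read, fluorescent substrate/product mobility-shift detection, normalised to DMSO.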
# [10] = target: human Matrix Metalloproteinase-3 (MMP3), MMP3 (gene 4314) (UniProt P08254); test: NVS_ENZ_hMMP3: NovaScreen (NVS) Enzymatic Assay for human Matrix Metalloproteinase-3 (MMP3) (AID 2283185)
# How it was run: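 Fluorescent substrate turnover by recombinant MMP3 read after 1 h, signal loss scored against DMSO. Compounds first run in duplicate at 25 uM single dose, then actives confirmed by concentration series.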
# [11] = target: human c-Jun N-terminal Kinases (JNK2), MAPK9 (gene 5601) (UniProt P45984); test: NVS_ENZ_hJNK2: NovaScreen (NVS) Enzymatic Assay for human c-Jun N-terminal Kinases (JNK2) (AID 2283171)
# How it was run: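 Chemicals first tested in duplicate at 25 uM, then in singleton concentration series up to 50 uM, against extracted JNK2 enzyme. Activity loss read by fluorescence with mobility-shift separation 1 h post-dose; DMSO baseline.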
# [12] = target: Mitogen-activated protein kinase 3 (Homo sapiens) (UniProt P27361); test: NVS_ENZ_hMAPK3: NovaScreen (NVS) Enzymatic Assay for human Mitogen-Activated Protein Kinase 3 (MAPK 3) (AID 2283177)
# How it was run: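 Chemicals were first tested in duplicate at 25 uM, with hits re-run as concentration series (max 50 uM). Recombinant enzyme activity, measured 1 h post-dose in a cell-free format, was read by fluorescence/mobility shift relative to DMSO.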
# [13] = target: human MAP Kinase-Activated Protein Kinase 2 (MAPKAPK2), MAPKAPK2 (gene 9261) (UniProt P49137); test: NVS_ENZ_hMAPKAPK2: NovaScreen (NVS) Enzymatic Assay for human MAP Kinase-Activated Protein Kinase 2 (MAPKAPK2) (AID 2283178)
# How it was run: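 Chemicals screened in duplicate at 25 uM, then to 50 uM top concentration in concentration-response, against recombinant human MAPKAPK2; substrate conversion read 1 hr post-dosing by fluorescence after electrophoretic mobility-shift separation, loss-of-signal relative to DMSO.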
# [14] = target: human Mitogen- and Stress-activated Protein Kinase-1 (Msk1), RPS6KA5 (gene 9252) (UniProt O75582); test: NVS_ENZ_hMsk1: NovaScreen (NVS) Enzymatic Assay for human Mitogen- and Stress-activated Protein Kinase-1 (Msk1) (AID 2283187)
# How it was run: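 Chemicals first run in duplicate at 25 uM, with actives followed up in singleton concentration series to 50 uM maximum. Enzyme activity came from substrate/product mobility-shift separation with fluorescence detection after 1 h incubation of the recombinant protein.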
# [15] = target: cAMP-dependent protein kinase catalytic subunit alpha (Homo sapiens) (UniProt P17612); test: NVS_ENZ_hPKA: NovaScreen (NVS) Enzymatic Assay for human Protein Kinase A (PKA) (AID 2283192)
# How it was run: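 Cell-free kinase activity read by fluorescence after mobility-shift separation of substrate and product, 1 h post-dosing. Single-concentration duplicate screen (25 uM) preceded singleton concentration series (top 50 uM); loss of signal versus DMSO.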
# [16] = target: human Phosphodiesterase 10 (PDE10), PDE10A (gene 10846) (UniProt Q9Y233); test: NVS_ENZ_hPDE10: NovaScreen (NVS) Enzymatic Assay for human Phosphodiesterase 10 (PDE10) (AID 2283195)
# How it was run: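 Biochemical single-readout PDE10A assay, cell-free, extracted protein. Compounds first screened at 25 uM in duplicate, hits then titrated to 50 uM max. Activity measured after 1 h; loss-of-signal fitted against DMSO negative control.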
# [17] = target: human Protein Tyrosine Phosphatase Non-receptor Type 1 (PTPN1), PTPN1 (gene 5770) (UniProt P18031); test: NVS_ENZ_hPTPN1: NovaScreen (NVS) Enzymatic Assay for human Protein Tyrosine Phosphatase Non-receptor Type 1 (PTPN1) (AID 2283201)
# How it was run: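 Chemicals were first tested in duplicate at 25 uM, and those passing threshold went on to singleton concentration series topping at 50 uM. Recombinant enzyme, specific substrate, product separated by mobility shift, fluorescence read at 1.33 h; activity loss relative to DMSO.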
# [18] = target: human LYN Proto-Oncogene, Src family Tyrosine Kinase (LynA), LYN (gene 4067) (UniProt P07948); test: NVS_ENZ_hLynA: NovaScreen (NVS) Enzymatic Assay for human LYN Proto-Oncogene, Src family Tyrosine Kinase (LynA) (AID 2283173)
# How it was run: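 Recombinant kinase with fluorescent substrate; product separated from substrate by electrophoretic mobility shift and read 1 h after dosing. Duplicate screen at 25 uM, then concentration-response up to 50 uM; activity scored as signal loss against DMSO.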
# [19] = target: human Insulin Receptor (InsR), INSR (gene 3643) (UniProt P06213); test: NVS_ENZ_hInsR: NovaScreen (NVS) Enzymatic Assay for human Insulin Receptor (InsR) (AID 2283168)
# How it was run: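 Cell-free enzyme assay read 1 h post-dose by fluorescence after substrate/product mobility-shift separation. Duplicate 25 uM primary screen, then singleton concentration-response up to 50 uM for compounds passing threshold; loss of signal vs DMSO.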
# Sequence of human LYN Proto-Oncogene, Src family Tyrosine Kinase (LynA), LYN (gene 4067) (P07948 whole entry, looked up): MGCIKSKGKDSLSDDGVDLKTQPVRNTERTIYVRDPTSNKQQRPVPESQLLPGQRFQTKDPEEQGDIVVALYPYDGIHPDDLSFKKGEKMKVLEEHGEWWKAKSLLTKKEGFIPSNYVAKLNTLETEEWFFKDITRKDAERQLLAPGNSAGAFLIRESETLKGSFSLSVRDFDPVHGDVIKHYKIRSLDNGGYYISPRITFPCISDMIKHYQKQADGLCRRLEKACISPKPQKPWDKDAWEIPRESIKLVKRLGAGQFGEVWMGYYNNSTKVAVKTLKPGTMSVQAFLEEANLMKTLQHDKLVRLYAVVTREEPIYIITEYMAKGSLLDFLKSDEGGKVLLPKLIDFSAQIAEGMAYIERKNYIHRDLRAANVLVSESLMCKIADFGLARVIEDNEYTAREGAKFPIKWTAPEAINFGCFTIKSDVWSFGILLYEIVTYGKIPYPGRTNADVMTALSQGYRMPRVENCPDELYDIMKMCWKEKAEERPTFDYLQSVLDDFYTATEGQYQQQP
# Sequence of human Matrix Metalloproteinase-9 (MMP9), MMP9 (gene 4318) (P14780 whole entry, looked up): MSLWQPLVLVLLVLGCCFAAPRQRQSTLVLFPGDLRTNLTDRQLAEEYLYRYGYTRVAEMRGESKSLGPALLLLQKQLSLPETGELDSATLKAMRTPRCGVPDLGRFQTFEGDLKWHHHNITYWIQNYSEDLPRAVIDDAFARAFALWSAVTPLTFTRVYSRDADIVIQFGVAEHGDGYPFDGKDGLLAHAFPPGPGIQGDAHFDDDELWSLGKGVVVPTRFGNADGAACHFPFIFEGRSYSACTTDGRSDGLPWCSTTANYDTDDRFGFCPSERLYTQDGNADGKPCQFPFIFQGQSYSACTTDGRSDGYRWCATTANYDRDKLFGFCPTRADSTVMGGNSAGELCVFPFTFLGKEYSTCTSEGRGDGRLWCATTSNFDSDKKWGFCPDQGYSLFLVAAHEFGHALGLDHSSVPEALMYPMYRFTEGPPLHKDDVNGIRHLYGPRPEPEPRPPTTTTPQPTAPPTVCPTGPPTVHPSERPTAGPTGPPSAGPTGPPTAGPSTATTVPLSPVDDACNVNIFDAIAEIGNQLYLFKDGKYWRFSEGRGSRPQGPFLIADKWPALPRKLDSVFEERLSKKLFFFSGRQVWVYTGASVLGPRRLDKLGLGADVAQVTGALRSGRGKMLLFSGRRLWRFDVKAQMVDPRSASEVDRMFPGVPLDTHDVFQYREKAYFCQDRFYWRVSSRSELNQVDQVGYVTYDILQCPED
# Sequence of human Mitogen- and Stress-activated Protein Kinase-1 (Msk1), RPS6KA5 (gene 9252) (O75582 whole entry, looked up): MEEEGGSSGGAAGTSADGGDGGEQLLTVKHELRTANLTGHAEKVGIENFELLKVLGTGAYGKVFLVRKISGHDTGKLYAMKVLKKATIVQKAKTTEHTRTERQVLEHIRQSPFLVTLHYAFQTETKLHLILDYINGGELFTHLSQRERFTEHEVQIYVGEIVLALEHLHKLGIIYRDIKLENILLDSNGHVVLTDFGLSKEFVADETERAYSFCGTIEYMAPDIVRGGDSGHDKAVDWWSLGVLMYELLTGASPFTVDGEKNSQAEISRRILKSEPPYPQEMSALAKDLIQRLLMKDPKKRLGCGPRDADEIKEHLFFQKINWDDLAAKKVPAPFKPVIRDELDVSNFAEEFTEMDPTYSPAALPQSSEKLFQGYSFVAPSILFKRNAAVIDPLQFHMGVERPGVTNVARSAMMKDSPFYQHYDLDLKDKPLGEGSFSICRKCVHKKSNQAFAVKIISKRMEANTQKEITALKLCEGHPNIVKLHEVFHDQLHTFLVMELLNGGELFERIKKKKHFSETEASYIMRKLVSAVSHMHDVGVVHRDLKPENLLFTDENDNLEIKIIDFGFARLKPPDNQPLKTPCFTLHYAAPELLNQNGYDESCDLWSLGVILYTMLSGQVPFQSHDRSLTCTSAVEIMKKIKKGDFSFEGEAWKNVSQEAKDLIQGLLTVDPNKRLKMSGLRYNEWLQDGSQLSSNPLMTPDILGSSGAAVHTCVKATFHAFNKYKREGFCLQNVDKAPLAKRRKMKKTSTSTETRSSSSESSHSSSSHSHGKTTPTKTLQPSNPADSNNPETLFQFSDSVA
# Sequence of human Matrix Metalloproteinase-7 (MMP7), MMP7 (gene 4316) (P09237 whole entry, looked up): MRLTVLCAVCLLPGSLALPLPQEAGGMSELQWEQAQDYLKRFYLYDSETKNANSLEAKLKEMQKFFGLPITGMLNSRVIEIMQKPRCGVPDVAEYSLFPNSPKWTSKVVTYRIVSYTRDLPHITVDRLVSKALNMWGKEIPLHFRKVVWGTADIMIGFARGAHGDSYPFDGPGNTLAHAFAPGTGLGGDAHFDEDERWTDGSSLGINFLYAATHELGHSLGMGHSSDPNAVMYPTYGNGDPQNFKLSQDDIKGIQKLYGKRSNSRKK
# Sequence of human Phosphodiesterase 4A1 (PDE4A1), PDE4A (gene 5141) (P27815 whole entry, looked up): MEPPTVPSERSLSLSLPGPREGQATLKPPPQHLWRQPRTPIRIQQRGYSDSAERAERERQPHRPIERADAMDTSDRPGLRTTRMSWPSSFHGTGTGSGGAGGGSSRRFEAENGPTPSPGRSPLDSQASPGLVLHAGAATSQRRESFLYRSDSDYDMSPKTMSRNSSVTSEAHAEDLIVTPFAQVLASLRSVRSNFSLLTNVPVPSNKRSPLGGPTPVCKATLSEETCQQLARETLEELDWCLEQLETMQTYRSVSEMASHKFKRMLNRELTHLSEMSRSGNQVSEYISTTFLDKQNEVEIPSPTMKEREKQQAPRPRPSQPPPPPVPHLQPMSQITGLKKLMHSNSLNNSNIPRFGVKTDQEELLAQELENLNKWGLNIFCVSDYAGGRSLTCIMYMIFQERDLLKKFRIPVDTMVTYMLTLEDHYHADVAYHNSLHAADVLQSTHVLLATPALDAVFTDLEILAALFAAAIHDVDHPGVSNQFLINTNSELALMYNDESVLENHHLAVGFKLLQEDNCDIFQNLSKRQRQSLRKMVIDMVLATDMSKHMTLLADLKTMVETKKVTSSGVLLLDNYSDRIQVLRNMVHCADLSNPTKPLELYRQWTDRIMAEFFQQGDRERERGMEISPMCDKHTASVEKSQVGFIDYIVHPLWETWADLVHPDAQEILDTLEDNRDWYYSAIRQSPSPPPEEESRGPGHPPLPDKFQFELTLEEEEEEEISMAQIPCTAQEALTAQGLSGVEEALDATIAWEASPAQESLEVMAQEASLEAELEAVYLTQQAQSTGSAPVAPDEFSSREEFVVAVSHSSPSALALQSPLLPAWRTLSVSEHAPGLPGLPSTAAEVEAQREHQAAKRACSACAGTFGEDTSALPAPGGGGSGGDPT
# Sequence of human MAP Kinase-Activated Protein Kinase 2 (MAPKAPK2), MAPKAPK2 (gene 9261) (P49137 whole entry, looked up): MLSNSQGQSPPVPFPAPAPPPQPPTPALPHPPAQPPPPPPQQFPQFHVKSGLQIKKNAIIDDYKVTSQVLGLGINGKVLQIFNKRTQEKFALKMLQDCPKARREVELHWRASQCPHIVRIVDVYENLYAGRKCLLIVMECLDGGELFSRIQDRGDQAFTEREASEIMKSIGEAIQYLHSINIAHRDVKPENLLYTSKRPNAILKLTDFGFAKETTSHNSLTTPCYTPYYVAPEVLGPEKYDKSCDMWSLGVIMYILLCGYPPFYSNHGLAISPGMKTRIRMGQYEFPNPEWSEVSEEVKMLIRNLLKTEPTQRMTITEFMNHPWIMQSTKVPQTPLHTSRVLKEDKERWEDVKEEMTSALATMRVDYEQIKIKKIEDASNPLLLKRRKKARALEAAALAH
# Sequence of human Matrix Metalloproteinase-3 (MMP3), MMP3 (gene 4314) (P08254 whole entry, looked up): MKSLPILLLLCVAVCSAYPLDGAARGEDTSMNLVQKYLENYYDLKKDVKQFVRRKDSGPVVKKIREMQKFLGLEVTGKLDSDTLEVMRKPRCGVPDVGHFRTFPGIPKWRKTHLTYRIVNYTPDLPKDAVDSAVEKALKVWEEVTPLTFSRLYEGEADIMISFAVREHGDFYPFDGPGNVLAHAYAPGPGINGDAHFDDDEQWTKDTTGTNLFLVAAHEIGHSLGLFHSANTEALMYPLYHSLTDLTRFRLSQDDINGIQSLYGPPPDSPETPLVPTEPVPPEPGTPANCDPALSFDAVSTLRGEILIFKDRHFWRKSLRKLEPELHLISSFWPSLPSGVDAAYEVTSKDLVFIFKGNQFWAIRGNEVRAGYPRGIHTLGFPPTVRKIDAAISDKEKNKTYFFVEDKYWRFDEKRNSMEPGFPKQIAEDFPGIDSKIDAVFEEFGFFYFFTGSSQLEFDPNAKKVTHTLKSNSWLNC
# Sequence of Mitogen-activated protein kinase 3 (Homo sapiens) (P27361 whole entry, looked up): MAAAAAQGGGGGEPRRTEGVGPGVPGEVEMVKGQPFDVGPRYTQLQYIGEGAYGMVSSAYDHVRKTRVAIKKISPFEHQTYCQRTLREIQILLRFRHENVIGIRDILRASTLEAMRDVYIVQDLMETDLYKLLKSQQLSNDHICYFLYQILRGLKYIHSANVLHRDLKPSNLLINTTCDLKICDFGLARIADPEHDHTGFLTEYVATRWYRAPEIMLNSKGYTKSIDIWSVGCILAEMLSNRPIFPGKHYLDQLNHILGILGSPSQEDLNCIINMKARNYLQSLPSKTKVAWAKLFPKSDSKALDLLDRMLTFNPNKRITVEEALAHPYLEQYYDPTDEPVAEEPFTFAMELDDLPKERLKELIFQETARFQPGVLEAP
# Sequence of human Protein Tyrosine Phosphatase Non-receptor Type 1 (PTPN1), PTPN1 (gene 5770) (P18031 whole entry, looked up): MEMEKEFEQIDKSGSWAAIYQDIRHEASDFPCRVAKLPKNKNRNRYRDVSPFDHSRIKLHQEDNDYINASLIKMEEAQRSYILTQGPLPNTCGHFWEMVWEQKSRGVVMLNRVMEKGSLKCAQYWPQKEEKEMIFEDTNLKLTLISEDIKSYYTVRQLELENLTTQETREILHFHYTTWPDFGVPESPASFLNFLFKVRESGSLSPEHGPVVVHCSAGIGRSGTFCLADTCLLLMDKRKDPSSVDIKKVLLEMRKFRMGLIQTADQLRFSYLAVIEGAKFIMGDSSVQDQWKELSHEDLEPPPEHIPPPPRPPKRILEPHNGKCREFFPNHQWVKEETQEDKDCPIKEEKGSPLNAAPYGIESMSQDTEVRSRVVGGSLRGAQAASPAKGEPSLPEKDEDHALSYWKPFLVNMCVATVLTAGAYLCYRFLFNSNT
compound,measurement,setting,value
C=CCOC(Cn1ccnc1)c1ccc(Cl)cc1Cl (stereo not drawn),outcome,[1],inactive
same,AC50,[2],9.22 µM (active)
same,AC50,[3],18.6 µM (active)
same,outcome,[4],inactive
CCOC(=O)C(C)Oc1ccc(Oc2nc3ccc(Cl)cc3o2)cc1 (stereo not drawn),outcome,[1],inactive
CCOC(=O)c1ccc(O)cc1,outcome,[5],inactive
same,outcome,[6],inactive
CCSC(=O)N(CC(C)C)CC(C)C,outcome,[7],inactive
c1ccc(Nc2ccccc2)cc1,outcome,[8],inactive
same,outcome,[9],inactive
c1ccc2[nH]c(-c3cscn3)nc2c1,AC50,[8],2.27 µM (active)
same,AC50,[5],11.6 µM (active)
CCOC(=O)[C@H](C)Oc1ccc(Oc2nc3ccc(Cl)cc3o2)cc1,outcome,[1],inactive
CCCOC(=O)NCCCN(C)C,outcome,[10],inactive
COCCO,outcome,[11],inactive
S=C(S)NCCNC(=S)S.[Mn+2].[S-]C([S-])=NCCN=C([S-])[S-].[Zn+2],AC50,[8],7.51 µM (active) and 40.2 µM (active)
same,outcome,[8],inactive
same,outcome,[11],inactive
same,AC50,[12],6.76 µM (active) and 25 µM (active)
same,AC50,[13],408 nM (active) and 399 nM (active)
same,AC50,[1],16.2 µM (active)
same,outcome,[1],inactive
same,AC50,[2],3.74 µM (active)
same,AC50,[10],10.8 µM (active)
same,AC50,[14],1.45 µM (active) and 9.58 µM (active)
same,AC50,[4],3.82 µM (active) and 3.7 µM (active) and 10.6 µM (active)
same,AC50,[15],20.5 µM (active)
same,AC50,[5],12.5 µM (active) and 14.2 µM (active)
same,outcome,[5],inactive
same,AC50,[16],2.41 µM (active) and 17.6 µM (active)
same,AC50,[7],6.63 µM (active) and 14.6 µM (active)
same,outcome,[7],inactive
same,AC50,[17],830 nM (active) and 1.81 µM (active)
N#CSCSc1nc2ccccc2s1,outcome,[18],inactive
same,outcome,[13],inactive
same,outcome,[7],inactive
C[C@]12C[C@H](O)[C@H]3[C@@H](CCC4=CC(=O)CC[C@@]43C)[C@@H]1CC[C@@H]2C(=O)CO,outcome,[10],inactive
CC1(C)C(C=C(Cl)Cl)C1C(=O)OCc1cccc(Oc2ccccc2)c1 (stereo not drawn),outcome,[2],inactive
CN(C)C(=O)Nc1ccc(Cl)c(Cl)c1,outcome,[19],inactive
same,outcome,[10],inactive
same,outcome,[9],inactive
COc1nc(C)nc(NC(=O)NS(=O)(=O)c2ccccc2OCCCl)n1,AC50,[13],36.2 µM (active)
same,AC50,[3],4.32 µM (active)
CCNc1nc(N)nc(Cl)n1,AC50,[4],25 µM (active)
N[C@@H](Cc1cc(I)c(Oc2ccc(O)c(I)c2)c(I)c1)C(=O)O,AC50,[8],5.49 µM (active)
same,outcome,[13],inactive
same,AC50,[1],5.14 µM (active)
CSC(=O)c1cccc2nnsc12,outcome,[4],inactive
same,outcome,[5],inactive
Oc1ccc(C(c2ccc(O)cc2)C(Cl)(Cl)Cl)cc1,outcome,[12],inactive
same,outcome,[1],inactive
same,outcome,[2],inactive
same,outcome,[3],inactive
same,AC50,[7],29.1 µM (active)
C[C@]12CC[C@@H]3c4ccc(O)cc4C[C@@H](CCCCCCCCCS(=O)CCCC(F)(F)C(F)(F)F)[C@H]3[C@@H]1CC[C@@H]2O (stereo partly drawn),outcome,[2],inactive
same,outcome,[10],inactive
COC(=O)c1ccccc1C(=O)O,outcome,[18],inactive
CCOC(=O)NCCOc1ccc(Oc2ccccc2)cc1,outcome,[2],inactive
COC(=O)c1ccccc1S(=O)(=O)NC(=O)Nc1nc(OC(F)F)cc(OC(F)F)n1,outcome,[12],inactive
same,outcome,[13],inactive
same,outcome,[15],inactive
COC(=O)c1c(Cl)nn(C)c1S(=O)(=O)NC(=O)Nc1nc(OC)cc(OC)n1,outcome,[5],inactive
O=C(c1ccc(O)cc1O)c1ccc(O)cc1O,AC50,[19],19.3 µM (active)
same,AC50,[8],21 µM (active)
same,outcome,[18],inactive
same,AC50,[14],24.1 µM (active)
same,outcome,[15],inactive
same,AC50,[5],22 µM (active)
